Consider 39 targets from the supplement of paper PMC10849652.

Of roughly 8,800 targets only a part is listed; those with a hit were picked by preference. About 0.5% of all pairs of compound and target were hits. Unmarked numbers belong to inactive results.

UniProt Q9GZY8, sequence (Q9GZY8 whole entry, looked up): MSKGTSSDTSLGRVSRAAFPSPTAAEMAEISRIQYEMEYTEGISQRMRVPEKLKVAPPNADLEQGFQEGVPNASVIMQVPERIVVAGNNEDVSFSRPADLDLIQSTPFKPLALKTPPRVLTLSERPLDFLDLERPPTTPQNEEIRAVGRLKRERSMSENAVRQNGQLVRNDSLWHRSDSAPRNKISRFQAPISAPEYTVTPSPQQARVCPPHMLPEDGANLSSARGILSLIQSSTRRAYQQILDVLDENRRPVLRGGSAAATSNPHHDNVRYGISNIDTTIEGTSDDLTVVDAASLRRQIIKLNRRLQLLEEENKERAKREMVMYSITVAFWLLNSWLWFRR
UniProt Q15334, sequence (Q15334 whole entry, looked up): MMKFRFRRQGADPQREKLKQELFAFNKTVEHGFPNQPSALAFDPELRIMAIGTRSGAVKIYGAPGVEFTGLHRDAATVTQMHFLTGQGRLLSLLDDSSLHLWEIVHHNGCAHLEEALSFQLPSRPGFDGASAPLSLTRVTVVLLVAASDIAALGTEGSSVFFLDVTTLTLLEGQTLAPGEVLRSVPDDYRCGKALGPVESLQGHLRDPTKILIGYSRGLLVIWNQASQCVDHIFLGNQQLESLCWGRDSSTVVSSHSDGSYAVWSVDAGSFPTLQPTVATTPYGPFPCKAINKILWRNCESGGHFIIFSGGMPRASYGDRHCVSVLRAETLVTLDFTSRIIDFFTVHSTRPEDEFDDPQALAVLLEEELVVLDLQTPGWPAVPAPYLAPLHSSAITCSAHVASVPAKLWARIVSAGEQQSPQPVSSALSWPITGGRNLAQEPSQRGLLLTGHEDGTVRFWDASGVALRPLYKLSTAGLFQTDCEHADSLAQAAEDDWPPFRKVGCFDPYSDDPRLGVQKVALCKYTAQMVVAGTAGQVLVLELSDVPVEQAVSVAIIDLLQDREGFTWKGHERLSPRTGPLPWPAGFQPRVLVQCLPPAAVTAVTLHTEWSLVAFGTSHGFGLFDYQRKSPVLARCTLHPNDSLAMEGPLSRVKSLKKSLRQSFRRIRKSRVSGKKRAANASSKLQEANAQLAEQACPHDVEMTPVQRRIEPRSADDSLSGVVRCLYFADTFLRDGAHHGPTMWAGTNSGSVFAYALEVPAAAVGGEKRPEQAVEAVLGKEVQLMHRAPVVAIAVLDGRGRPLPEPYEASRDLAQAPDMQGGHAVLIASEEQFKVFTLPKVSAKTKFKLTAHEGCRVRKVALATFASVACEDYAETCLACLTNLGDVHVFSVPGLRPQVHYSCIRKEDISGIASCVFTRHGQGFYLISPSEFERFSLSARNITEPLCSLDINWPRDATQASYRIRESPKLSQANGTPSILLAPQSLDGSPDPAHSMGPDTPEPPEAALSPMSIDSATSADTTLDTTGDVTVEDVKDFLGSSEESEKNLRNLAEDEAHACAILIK
UniProt P48449, sequence (P48449 whole entry, looked up): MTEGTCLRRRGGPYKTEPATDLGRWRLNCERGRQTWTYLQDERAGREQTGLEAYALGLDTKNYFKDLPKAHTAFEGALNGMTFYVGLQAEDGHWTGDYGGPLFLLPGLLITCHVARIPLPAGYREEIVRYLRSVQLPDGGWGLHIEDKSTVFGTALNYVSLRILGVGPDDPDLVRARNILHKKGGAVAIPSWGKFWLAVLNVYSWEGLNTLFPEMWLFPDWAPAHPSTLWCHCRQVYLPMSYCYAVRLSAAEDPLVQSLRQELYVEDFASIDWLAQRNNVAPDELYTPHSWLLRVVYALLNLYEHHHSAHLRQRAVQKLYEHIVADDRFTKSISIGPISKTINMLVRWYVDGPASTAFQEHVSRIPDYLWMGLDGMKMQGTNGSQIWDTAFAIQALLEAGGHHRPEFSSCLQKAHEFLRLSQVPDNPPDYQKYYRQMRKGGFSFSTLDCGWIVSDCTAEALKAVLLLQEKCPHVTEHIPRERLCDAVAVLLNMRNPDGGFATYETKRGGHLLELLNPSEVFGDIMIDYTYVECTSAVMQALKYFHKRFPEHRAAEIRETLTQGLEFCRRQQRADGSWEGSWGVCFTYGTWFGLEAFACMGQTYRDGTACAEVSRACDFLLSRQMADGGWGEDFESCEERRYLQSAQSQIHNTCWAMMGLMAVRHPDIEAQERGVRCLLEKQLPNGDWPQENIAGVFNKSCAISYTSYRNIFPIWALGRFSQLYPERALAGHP
UniProt O95297, sequence (O95297 whole entry, looked up): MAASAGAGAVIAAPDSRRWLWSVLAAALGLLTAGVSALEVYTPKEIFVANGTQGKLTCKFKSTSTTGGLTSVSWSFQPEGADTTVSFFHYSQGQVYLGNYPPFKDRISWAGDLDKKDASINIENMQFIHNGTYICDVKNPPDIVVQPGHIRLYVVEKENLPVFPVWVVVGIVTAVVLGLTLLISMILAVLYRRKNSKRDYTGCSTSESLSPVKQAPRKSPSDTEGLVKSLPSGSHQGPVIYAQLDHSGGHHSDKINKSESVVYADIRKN
UniProt P48059, sequence (P48059 whole entry, looked up): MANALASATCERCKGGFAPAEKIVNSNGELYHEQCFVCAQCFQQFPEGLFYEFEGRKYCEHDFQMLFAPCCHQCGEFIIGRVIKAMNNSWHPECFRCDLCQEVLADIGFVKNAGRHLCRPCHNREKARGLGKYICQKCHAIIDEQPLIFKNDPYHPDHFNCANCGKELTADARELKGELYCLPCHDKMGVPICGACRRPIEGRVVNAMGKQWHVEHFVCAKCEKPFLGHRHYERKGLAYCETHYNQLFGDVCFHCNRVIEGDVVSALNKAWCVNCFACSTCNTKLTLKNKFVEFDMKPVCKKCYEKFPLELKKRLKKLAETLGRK
UniProt P27448, sequence (P27448 whole entry, looked up): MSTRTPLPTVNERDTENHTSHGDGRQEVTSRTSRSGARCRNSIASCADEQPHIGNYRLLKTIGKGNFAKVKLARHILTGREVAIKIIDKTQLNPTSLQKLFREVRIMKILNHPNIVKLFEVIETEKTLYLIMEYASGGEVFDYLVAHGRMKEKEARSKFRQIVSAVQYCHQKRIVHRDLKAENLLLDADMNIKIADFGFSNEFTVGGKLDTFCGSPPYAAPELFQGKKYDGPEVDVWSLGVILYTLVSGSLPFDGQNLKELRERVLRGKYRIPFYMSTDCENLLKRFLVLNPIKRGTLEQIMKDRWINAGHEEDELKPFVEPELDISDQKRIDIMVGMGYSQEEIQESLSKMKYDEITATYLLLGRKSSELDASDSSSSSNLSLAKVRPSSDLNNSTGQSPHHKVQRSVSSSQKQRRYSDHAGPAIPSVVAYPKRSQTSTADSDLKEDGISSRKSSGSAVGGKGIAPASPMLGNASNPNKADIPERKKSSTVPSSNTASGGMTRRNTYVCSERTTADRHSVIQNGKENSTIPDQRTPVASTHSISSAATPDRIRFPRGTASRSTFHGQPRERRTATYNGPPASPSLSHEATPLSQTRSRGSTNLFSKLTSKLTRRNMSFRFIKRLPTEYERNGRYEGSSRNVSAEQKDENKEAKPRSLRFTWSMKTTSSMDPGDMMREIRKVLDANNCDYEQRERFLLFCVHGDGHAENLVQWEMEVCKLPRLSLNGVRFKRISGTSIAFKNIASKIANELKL
UniProt Q15031, sequence (Q15031 whole entry, looked up): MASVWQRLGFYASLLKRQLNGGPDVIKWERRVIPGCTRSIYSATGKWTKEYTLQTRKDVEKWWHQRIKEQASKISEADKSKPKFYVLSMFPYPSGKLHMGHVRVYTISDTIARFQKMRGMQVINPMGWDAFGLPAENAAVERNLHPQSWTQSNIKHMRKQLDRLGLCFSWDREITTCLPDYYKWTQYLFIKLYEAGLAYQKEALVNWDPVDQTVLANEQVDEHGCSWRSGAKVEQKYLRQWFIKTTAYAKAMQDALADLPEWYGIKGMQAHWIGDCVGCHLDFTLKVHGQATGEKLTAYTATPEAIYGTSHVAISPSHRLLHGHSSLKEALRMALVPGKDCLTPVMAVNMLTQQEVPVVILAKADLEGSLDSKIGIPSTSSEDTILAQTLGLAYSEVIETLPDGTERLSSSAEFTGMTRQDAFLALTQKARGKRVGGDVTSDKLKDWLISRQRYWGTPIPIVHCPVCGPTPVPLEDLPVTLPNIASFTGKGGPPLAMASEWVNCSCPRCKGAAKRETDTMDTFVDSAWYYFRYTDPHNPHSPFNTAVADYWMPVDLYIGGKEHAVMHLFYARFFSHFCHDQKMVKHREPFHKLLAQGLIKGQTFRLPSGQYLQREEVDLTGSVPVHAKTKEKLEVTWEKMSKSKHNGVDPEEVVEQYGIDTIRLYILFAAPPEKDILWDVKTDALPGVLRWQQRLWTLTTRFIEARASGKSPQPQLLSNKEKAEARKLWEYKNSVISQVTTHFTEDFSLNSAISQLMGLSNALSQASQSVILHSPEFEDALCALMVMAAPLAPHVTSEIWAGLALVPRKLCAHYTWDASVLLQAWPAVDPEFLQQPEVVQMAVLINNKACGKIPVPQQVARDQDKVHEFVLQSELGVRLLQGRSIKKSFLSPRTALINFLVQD
UniProt Q9UFC0, sequence (Q9UFC0 whole entry, looked up): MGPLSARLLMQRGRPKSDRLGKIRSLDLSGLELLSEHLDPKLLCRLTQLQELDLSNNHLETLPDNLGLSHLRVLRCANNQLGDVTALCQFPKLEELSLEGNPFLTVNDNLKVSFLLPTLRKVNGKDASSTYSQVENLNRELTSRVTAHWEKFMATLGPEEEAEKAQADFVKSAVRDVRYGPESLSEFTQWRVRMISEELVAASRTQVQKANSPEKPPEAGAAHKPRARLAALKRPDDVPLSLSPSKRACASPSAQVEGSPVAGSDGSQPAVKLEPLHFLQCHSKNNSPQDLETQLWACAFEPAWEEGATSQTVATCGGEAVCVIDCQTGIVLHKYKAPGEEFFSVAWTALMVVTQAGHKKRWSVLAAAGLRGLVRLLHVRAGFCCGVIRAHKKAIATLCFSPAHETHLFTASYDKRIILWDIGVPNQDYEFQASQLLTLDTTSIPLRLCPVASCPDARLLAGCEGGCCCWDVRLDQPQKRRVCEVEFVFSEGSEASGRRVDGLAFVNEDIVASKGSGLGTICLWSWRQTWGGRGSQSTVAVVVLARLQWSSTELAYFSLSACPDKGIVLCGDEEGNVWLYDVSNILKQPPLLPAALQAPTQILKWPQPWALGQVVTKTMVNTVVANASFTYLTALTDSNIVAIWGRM

Compound in the first assay: COc1cc(Nc2ncc3c(n2)-c2ccc(Cl)cc2C(c2c(F)cccc2OC)=NC3)ccc1C(=O)O [alisertib]
As to the kind of experiment: log2 fold change, soluble protein after heating vs DMSO (PISA); higher = thermal stabilisation; K562 lysate, 10 uM; active = over 0.2 and 3.5 SD of the protein, either way, in both replicates (recomputed). Put shortly: (§1)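 A 30 min treatment with 10 μM compound was applied to crude K562 extract at 1 mg/mL protein in PBS pH 7.4 with 1 mM MgCl2. Heating for 3 min spanned 48°C-58°C, after which aliquots were pooled, adjusted to 0.5% NP-40 at 4°C and spun at 21,000xg for 90 min. TMTpro 16plex LC-MS/MS of the supernatant, with channel sums equalised, gave values recorded as log-two fold change in thermal stability against solvent controls, from duplicates.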
LARS2 (UniProt Q15031): the log2 fold change was 0.051.

As to LYSMD3 (UniProt Q7Z3D4), the log2 fold change was 0.001.

As for MARK3 (UniProt P27448), the log2 fold change was 0.006.

With MAP2K2 (UniProt P36507), the log2 fold change is -0.013.

Regarding MAD2L1BP isoform 3 (UniProt Q15013), the log2 fold change was 0.052.

On to MOCS1 isoform 8 (UniProt Q9NZB8), for which the log2 fold change is -0.099.

Consider LRRC40 (UniProt Q9H9A6), for which the log2 fold change is 0.031.

In the case of MPZL1 (UniProt O95297), the log2 fold change was 0.007.

As for MON2 isoform 5 (UniProt Q7Z3U7), the log2 fold change is -0.004.

Turning to LLGL1 (UniProt Q15334), the log2 fold change is -0.032.

Regarding MRPL10 isoform 2 (UniProt Q7Z7H8), the log2 fold change was 0.028.

For LIMS1 isoform 3 (UniProt P48059), the log2 fold change was 0.011.

For MED12 isoform 2 (UniProt Q93074), the log2 fold change was 0.016.

As to METTL7A (UniProt Q9H8H3), the log2 fold change is -0.036.

MED17 (UniProt Q9NVC6): the log2 fold change is -0.012.

Regarding LSM8 (UniProt O95777), the log2 fold change is -0.026.

MFF isoform 2 (UniProt Q9GZY8): the log2 fold change is 0.042.

With LARS (UniProt Q9P2J5), the log2 fold change was 0.01.

As for MAPK9 (UniProt P45984), the log2 fold change was -0.021.

With MED13L (UniProt Q71F56), the log2 fold change was -0.084.

Turning to MACROD1 (UniProt Q9BQ69), the log2 fold change was -0.037.

Consider MRPL46 (UniProt Q9H2W6), for which the log2 fold change is 0.02.

Consider MGST1 (UniProt P10620), for which the log2 fold change was 0.009.

Consider MGAT5 (UniProt Q09328), for which the log2 fold change was 0.025.

For MAT2B (UniProt Q9NZL9), the log2 fold change is 0.032.

Consider MCMBP (UniProt Q9BTE3), for which the log2 fold change was 0.005.

Consider MICB, A0A140T979, for which the log2 fold change was -0.043.

As for LSS (UniProt P48449), the log2 fold change is 0.011.

As for MORF4L1 isoform 2 (UniProt Q9UBU8), the log2 fold change was 0.045.

With MAPKAPK3 (UniProt Q16644), the log2 fold change was -0.055.

In the case of KPNA4 (UniProt O00629), the log2 fold change is -0.007.

With LIG3 (UniProt P49916), the log2 fold change is -0.009.

MAP4 (UniProt E7EVA0): the log2 fold change is -0.028.

For the target MLST8 (UniProt Q9BVC4), the log2 fold change was -0.016.

For the target LSG1 (UniProt Q9H089), the log2 fold change was -0.017.

For the target MPP1 (UniProt Q00013), the log2 fold change is -0.008.

On to LRWD1 (UniProt Q9UFC0), for which the log2 fold change was -0.001.

Consider MBD2 (UniProt Q9UBB5), for which the log2 fold change was 0.031.

For the target MCU (UniProt Q8NE86), the log2 fold change was 0.01.

Compound in a further assay: COc1cc2nc(-c3cc(F)ccc3O)nc(N[C@@H]3CNC[C@H]3C(C)(C)O)c2cc1OC
The assay is described as above. Put shortly:
as §1
Consider LARS2 (UniProt Q15031), for which the log2 fold change is 0.007.

Regarding LYSMD3 (UniProt Q7Z3D4), the log2 fold change was 0.112.

Take MARK3 (UniProt P27448): the log2 fold change was 0.003.

In the case of MAP2K2 (UniProt P36507), the log2 fold change was 0.009.

Consider MAD2L1BP isoform 3 (UniProt Q15013), for which the log2 fold change was -0.009.

Turning to MOCS1 isoform 8 (UniProt Q9NZB8), the log2 fold change was 0.003.

For LRRC40 (UniProt Q9H9A6), the log2 fold change was -0.008.

Consider MPZL1 (UniProt O95297), for which the log2 fold change was 0.012.

In the case of MON2 isoform 5 (UniProt Q7Z3U7), the log2 fold change was 0.

On to LLGL1 (UniProt Q15334), for which the log2 fold change is 0.121.

With MRPL10 isoform 2 (UniProt Q7Z7H8), the log2 fold change is -0.025.

As for LIMS1 isoform 3 (UniProt P48059), the log2 fold change is -0.003.

As to MED12 isoform 2 (UniProt Q93074), the log2 fold change is -0.011.

With METTL7A (UniProt Q9H8H3), the log2 fold change was -0.01.

Consider MED17 (UniProt Q9NVC6), for which the log2 fold change is 0.023.

Consider LSM8 (UniProt O95777), for which the log2 fold change is 0.005.

On to MFF isoform 2 (UniProt Q9GZY8), for which the log2 fold change was -0.075.

Consider LARS (UniProt Q9P2J5), for which the log2 fold change was -0.013.

Take MAPK9 (UniProt P45984): the log2 fold change is 0.006.

On to MED13L (UniProt Q71F56), for which the log2 fold change was -0.005.

With MACROD1 (UniProt Q9BQ69), the log2 fold change is -0.001.

As to MRPL46 (UniProt Q9H2W6), the log2 fold change is -0.045.

MGST1 (UniProt P10620): the log2 fold change was 0.023.

In the case of MGAT5 (UniProt Q09328), the log2 fold change was 0.054.

Regarding MAT2B (UniProt Q9NZL9), the log2 fold change was 0.016.

Turning to MCMBP (UniProt Q9BTE3), the log2 fold change is 0.

As for MICB, A0A140T979, the log2 fold change was 0.804 (active).

LSS (UniProt P48449): the log2 fold change was 0.032.

On to MORF4L1 isoform 2 (UniProt Q9UBU8), for which the log2 fold change was 0.044.

As to MAPKAPK3 (UniProt Q16644), the log2 fold change is 0.006.

Regarding KPNA4 (UniProt O00629), the log2 fold change is 0.002.

LIG3 (UniProt P49916): the log2 fold change is -0.008.

On to MAP4 (UniProt E7EVA0), for which the log2 fold change is 0.054.

Regarding MLST8 (UniProt Q9BVC4), the log2 fold change was -0.01.

With LSG1 (UniProt Q9H089), the log2 fold change was -0.028.

Turning to MPP1 (UniProt Q00013), the log2 fold change is -0.007.

With LRWD1 (UniProt Q9UFC0), the log2 fold change is 0.017.

Regarding MBD2 (UniProt Q9UBB5), the log2 fold change was 0.024.

On to MCU (UniProt Q8NE86), for which the log2 fold change is -0.063.
